# Experimental data: PubChem BioAssay (NCI)
# Compounds without any hit were thinned out: in the full panel of roughly 83,000, 20% have a hit.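 Single-concentration screen, 48 h exposure, 96-well plates. Endpoint: percent growth. Below 10 = active.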 Unmarked numbers belong to inactive results. Calls of active or inactive are those of the source.
# Tested on: EKVX NSCLC
# Assay: NCI-60 one-dose screen, 48 h (100 = growth as untreated, 0 = no growth, -100 = all killed)
# Details: 10 µM unless noted
row,Structure (SMILES),growth
1,ClC(Cn1ncc2c(Nc3cccc(Br)c3)nc(SCCN3CCOCC3)nc21)c1ccc(Br)cc1 (centres undefined),16.5%
2,COc1ccc(N=Nc2c(N)nn3c(N)c(C#N)c(-c4ccccc4)nc23)cc1,38.9%
3,Cc1cccc(-c2ccccc2Oc2ccc3nnc(Cl)n3n2)c1,98.2%
4,CCN1CCN(Cc2ccc(C(=O)Nc3cccc(Nc4ccc5c(OC)cccc5n4)c3)cc2C(F)(F)F)CC1,-95.7% (active)
5,N#CCc1nnc(NC(=O)c2ccc(-n3c(=O)[nH]c4ccccc4c3=O)cc2)s1,94.8%
6,COc1cc(NC(=O)CSc2nnc(-c3ccc(-c4nc5ccc(Cl)cc5[nH]4)cc3)o2)cc(OC)c1OC,81.1%
7,c1n[nH]cc1-c1nc2ccc3cn[nH]c3c2c2c1CCCC2,69.1%
8,Cc1ccccc1NC(=O)c1cccc(NC(=O)CCl)c1,97%
9,COc1ccc(-c2cc(-c3cc(OC)c(OC)c(OC)c3)[nH]c(=O)c2C#N)cc1,65.6%
10,O=C(CSc1nc2c(c(=O)[nH]1)CCCC2)Nc1ccccc1C(=O)O,99.2%
11,N/C(=N\c1nc2ccccc2s1)NC(=O)Nc1ccccc1[N+](=O)[O-],38.7%
12,FC(F)(F)c1cc2c(Cl)ncnc2n1CCN1CCOCC1,92.8%
13,O=C(NNC(=O)c1ccc(OCc2nc3ccc(Cl)cc3[nH]2)cc1)Nc1ccc(Cl)c(Cl)c1,91.9%
14,Clc1ccc(-c2nc3c4c(-c5ccccc5)c(-c5ccccc5)n(Cc5ccccc5)c4ncn3n2)cc1,2.2% (active)
